Results as given in the antibiotic and cytotoxicity screens of Wong et al. (2023).
The campaign covered roughly 39,000 compounds. About 3,300 (8.5%) were called active. The full list was thinned out, with actives kept by preference.

system: HepG2; experiment: cytotoxicity call (relative viability < 0.9); conditions: 10 µM

Question: How did the cytotoxicity call turn out when `C[C@H](CO)N1C[C@H](C)[C@H](CN(C)C(=O)c2ccccc2)OCCCC[C@H](C)Oc2ccc(NS(=O)(=O)c3cccs3)cc2C1=O` was run?
Answer: inactive

Question: How did the cytotoxicity call turn out when `Cc1ccc(S(=O)(=O)N[C@@H](Cc2ccccc2)C(=O)NCCCn2cc(CN3C(=O)COC[C@H]3c3ccccc3)nn2)cc1` was run?
Answer: inactive

Question: For `COc1ccc(NC(=O)Nc2ccc3c(c2)C(=O)N([C@H](C)CO)C[C@H](C)[C@H](CN(C)C(=O)Nc2ccc(C(F)(F)F)cc2)O3)cc1`, which cytotoxicity call is on record?
Answer: inactive

Question: How did the cytotoxicity call turn out when `Cc1ccc(S(=O)(=O)Nc2ccc3c(c2)C(=O)N([C@@H](C)CO)C[C@@H](C)[C@H](CN(C)C(=O)Nc2ccc(F)cc2)OCCCC[C@@H](C)O3)cc1` was run?
Answer: inactive

Question: `COc1ccc(S(=O)(=O)Nc2ccc3c(c2)C(=O)N([C@@H](C)CO)C[C@H](C)[C@@H](CN(C)C(=O)Nc2cccc4ccccc24)O3)cc1` was tested. Which cytotoxicity call did it give?
Answer: inactive

Question: For `CC(C)NC(=O)N(C)C[C@@H]1Oc2ccc(NC(=O)C3CCCCC3)cc2CC(=O)N([C@@H](C)CO)C[C@@H]1C`, which cytotoxicity call is on record?
Answer: inactive

Question: With `C[C@@H]1CN([C@H](C)CO)C(=O)c2cc(NC(=O)Nc3ccc(C(F)(F)F)cc3)ccc2O[C@@H]1CN(C)S(=O)(=O)c1ccc(Cl)cc1` as the compound, how does the cytotoxicity call read?
Answer: active

Question: How did the cytotoxicity call turn out when `CO[C@H]1CN(C)C(=O)c2cc(NS(=O)(=O)CC(F)(F)F)ccc2OC[C@H](C)N(Cc2ccccn2)C[C@@H]1C` was run?
Answer: inactive

Question: For `[N-]=[N+]=NCc1ccccc1C[C@]1(C(=O)NCc2ccccc2)N=C(c2ccc(OCCCO)cc2)O[C@H]1c1ccccc1`, which cytotoxicity call is on record?
Answer: active

Question: `Cc1cc(C(=O)Nc2cccc3c2O[C@H](CN(C)Cc2ccc(C(=O)O)cc2)[C@H](C)CN([C@H](C)CO)C3=O)n(C)n1` was tested. Which cytotoxicity call did it give?
Answer: inactive

Question: For `C[C@H]1CN([C@@H](C)CO)C(=O)CCCn2nncc2CO[C@@H]1CN(C)C(=O)c1cc(-c2ccccc2)on1`, which cytotoxicity call is on record?
Answer: inactive

Question: `OCCN1CCN(c2ncnc3c2ncn3[C@H]2CN(Cc3cccc(C(F)(F)F)c3)C[C@@H](CO)O2)CC1` was tested. Which cytotoxicity call did it give?
Answer: inactive

Question: For `C[C@@H]1CN([C@H](C)CO)C(=O)c2c(c3ccccc3n2C)-c2ccccc2CO[C@@H]1CN(C)Cc1ccccc1`, which cytotoxicity call is on record?
Answer: active

Question: Which cytotoxicity call does the source give for `C[C@H](CO)N1C[C@H](C)[C@@H](CN(C)S(=O)(=O)c2cccs2)Oc2ccc(NS(=O)(=O)c3cn(C)cn3)cc2CC1=O` here?
Answer: inactive

Question: With `C[C@@H]1CN([C@H](C)CO)C(=O)c2ccccc2-c2ccccc2CO[C@@H]1CN(C)C(=O)Nc1ccccc1C(F)(F)F` as the compound, how does the cytotoxicity call read?
Answer: inactive

Question: Which cytotoxicity call does the source give for `C[C@@H]1CN([C@@H](C)CO)C(=O)c2cc(NS(=O)(=O)c3ccc(Cl)cc3)ccc2O[C@@H](C)CCCCO[C@@H]1CN(C)S(=O)(=O)c1ccccc1` here?
Answer: active

Question: For `O=C(C[C@@H]1C=C[C@@H](NS(=O)(=O)c2ccc(F)cc2)[C@@H](CO)O1)NCCN1CCCCC1`, which cytotoxicity call is on record?
Answer: inactive

Question: With `C[C@H](CO)N1C[C@H](C)[C@H](CN(C)CC2CC2)Oc2cc(C#Cc3ccccc3F)ccc2S1(=O)=O` as the compound, how does the cytotoxicity call read?
Answer: active

Question: Which cytotoxicity call does the source give for `COc1ccc(S(=O)(=O)Nc2ccc3c(c2)C(=O)N([C@H](C)CO)C[C@@H](C)[C@H](CN(C)C(=O)Nc2ccc(F)cc2)OCCCC[C@H](C)O3)cc1` here?
Answer: inactive

Question: How did the cytotoxicity call turn out when `COc1ccc(NC(=O)N(C)C[C@H]2Oc3c(NC(=O)Nc4cccc5ccccc45)cccc3C(=O)N([C@H](C)CO)C[C@@H]2C)cc1` was run?
Answer: inactive

Question: How did the cytotoxicity call turn out when `O=C1C(O)=C(C2CCC(c3ccc(Cl)cc3)CC2)C(=O)c2ccccc21` (configuration not stated) was run?
Answer: active

Question: `COC1=CC(=O)c2ccccc2C1=O` was tested. Which cytotoxicity call did it give?
Answer: inactive

Question: With `C[C@H](CO)N1C[C@H](C)[C@@H](CN(C)C(=O)Nc2cccc3ccccc23)Oc2c(NC(=O)c3nc4ccccc4s3)cccc2C1=O` as the compound, how does the cytotoxicity call read?
Answer: active

Question: Which cytotoxicity call does the source give for `C[C@@H]1CN([C@H](C)CO)C(=O)c2c(c3ccccc3n2C)-c2ccccc2CO[C@H]1CN(C)C(=O)Nc1cccc(C(F)(F)F)c1` here?
Answer: inactive

Question: With `C[C@H](CO)N1C[C@H](C)[C@@H](CN(C)S(=O)(=O)c2ccc(Cl)cc2)Oc2ccc(NC(=O)CCN3CCOCC3)cc2CC1=O` as the compound, how does the cytotoxicity call read?
Answer: inactive

Question: With `C[C@@H]1CN([C@@H](C)CO)C(=O)Cc2cc(NC(=O)c3ccncc3)ccc2O[C@@H]1CN(C)S(=O)(=O)c1cn(C)cn1` as the compound, how does the cytotoxicity call read?
Answer: inactive

Question: With `C[C@@H]1CCCCO[C@H](CN(C)C(=O)NC2CCCCC2)[C@H](C)CN([C@@H](C)CO)C(=O)c2cc(NS(=O)(=O)c3ccc(Cl)cc3)ccc2O1` as the compound, how does the cytotoxicity call read?
Answer: inactive

Question: With `CCc1nc2ccc(C(=O)Nc3cc(-c4ccccc4)ccc3OC)cn2c1N(C)C(=O)c1cccc(OC)c1` as the compound, how does the cytotoxicity call read?
Answer: inactive

Question: For `COCC#Cc1cnc2c(c1)C(=O)N([C@@H](C)CO)C[C@@H](C)[C@H](CN(C)C(=O)Nc1cc(F)ccc1F)O2`, which cytotoxicity call is on record?
Answer: inactive

Question: For `C[C@H](CO)N1C[C@H](C)[C@@H](CN(C)Cc2ccc(C(=O)O)cc2)Oc2c(NC(=O)C3CCOCC3)cccc2C1=O`, which cytotoxicity call is on record?
Answer: inactive

Question: For `COc1ccc([Si](C)(C)[C@@H]2[C@@H](CCO)O[C@]3(C(=O)N(Cc4cccc(N5C(=O)c6ccccc6Oc6ccccc65)c4)c4ccccc43)[C@H]2C)cc1`, which cytotoxicity call is on record?
Answer: active

Question: With `C[C@H]1CN([C@@H](C)CO)S(=O)(=O)c2ccc(-c3ccncc3)cc2O[C@@H]1CN(C)Cc1ccc(Oc2ccccc2)cc1` as the compound, how does the cytotoxicity call read?
Answer: inactive

Question: Which cytotoxicity call does the source give for `C[C@@H]1CN([C@H](C)CO)C(=O)c2cc(NC(=O)C3CCCCC3)ccc2O[C@@H]1CN(C)Cc1ccc(Oc2ccccc2)cc1` here?
Answer: active

Question: For `C[C@@H]1CCCCO[C@@H](CN(C)C(=O)Cc2ccccc2)[C@@H](C)CN([C@H](C)CO)C(=O)c2cc(NC(=O)C3CCCCC3)ccc2O1`, which cytotoxicity call is on record?
Answer: inactive

Question: With `C[C@@H]1CN([C@@H](C)CO)C(=O)c2cccc(NC(=O)Nc3ccc(C(F)(F)F)cc3)c2O[C@H]1CN(C)C(=O)NC1CCCCC1` as the compound, how does the cytotoxicity call read?
Answer: active

Question: `COc1ccc(S(=O)(=O)Nc2ccc3c(c2)C(=O)N([C@@H](C)CO)C[C@@H](C)[C@H](CN(C)S(=O)(=O)c2ccc(OC)cc2)O3)cc1` was tested. Which cytotoxicity call did it give?
Answer: inactive

Question: For `N[C@H]1CC[C@H](CCn2cc(C3CCCCC3)nn2)O[C@@H]1CO`, which cytotoxicity call is on record?
Answer: inactive

Question: How did the cytotoxicity call turn out when `C[C@@H]1CN([C@H](C)CO)C(=O)c2cc(-c3cccnc3)cnc2O[C@@H]1CN(C)Cc1ccc(-c2ccccc2)cc1` was run?
Answer: inactive

Question: Which cytotoxicity call does the source give for `Cc1noc(C)c1S(=O)(=O)N(C)C[C@H]1Oc2ccc(NC(=O)Nc3ccc4c(c3)OCO4)cc2C(=O)N([C@@H](C)CO)C[C@H]1C` here?
Answer: inactive

Question: With `CC(C)NC(=O)Nc1ccc2c(c1)C(=O)N([C@@H](C)CO)C[C@H](C)[C@@H](CN(C)C(=O)Nc1ccccc1)OCCCC[C@@H](C)O2` as the compound, how does the cytotoxicity call read?
Answer: inactive

Question: With `Cc1cc(C(=O)Nc2cccc3c2O[C@@H](CN(C)Cc2ccc(Oc4ccccc4)cc2)[C@@H](C)CN([C@@H](C)CO)C3=O)n(C)n1` as the compound, how does the cytotoxicity call read?
Answer: inactive

Question: With `COc1ccc(CNC(=O)C[C@@H]2C[C@@H]3c4cc(NS(=O)(=O)c5ccc(F)cc5)ccc4O[C@@H]3[C@@H](CO)O2)cc1` as the compound, how does the cytotoxicity call read?
Answer: inactive

Question: With `C[C@@H]1CN([C@H](C)CO)C(=O)c2cc(C3=CCCC3)cnc2O[C@H]1CN(C)S(=O)(=O)c1cn(C)cn1` as the compound, how does the cytotoxicity call read?
Answer: inactive

Question: For `C[C@H](CO)N1C[C@H](C)[C@@H](CN(C)C(=O)Cc2ccccn2)Oc2ncc(C#CC3CCCCC3)cc2C1=O`, which cytotoxicity call is on record?
Answer: inactive

Question: `COc1ccccc1NC(=O)N(C)C[C@H]1OCc2ccccc2-c2c(n(C)c3ccccc23)C(=O)N([C@H](C)CO)C[C@@H]1C` was tested. Which cytotoxicity call did it give?
Answer: inactive

Question: Which cytotoxicity call does the source give for `COc1ccccc1-c1cccc(-c2nc(C(=O)Nc3nccs3)cc3c2[C@@H](CCO)N(C(=O)CC2CC2)C3)c1` here?
Answer: active

Question: `C[C@@H]1CN([C@H](C)CO)C(=O)c2cccc(NC(=O)c3ccncc3)c2O[C@H]1CN(C)Cc1ccncc1` was tested. Which cytotoxicity call did it give?
Answer: inactive

Question: Which cytotoxicity call does the source give for `C[C@@H]1CN([C@H](C)CO)C(=O)c2cc(NC(=O)Nc3ccc4c(c3)OCO4)ccc2O[C@@H](C)CCCCO[C@@H]1CN(C)S(=O)(=O)c1ccc(Cl)cc1` here?
Answer: inactive

Question: With `O=C(NCCN1CCOCC1)c1ccc(Cl)c(S(=O)(=O)N2CCOCC2)c1` as the compound, how does the cytotoxicity call read?
Answer: inactive

Question: For `C[C@@H]1CN([C@H](C)CO)C(=O)Cc2cc(NC(=O)Cc3cn(C)c4ccccc34)ccc2O[C@@H]1CN(C)Cc1ccc(-c2ccccc2)cc1`, which cytotoxicity call is on record?
Answer: active

Question: Which cytotoxicity call does the source give for `CC(C)NC(=O)Nc1ccc2c(c1)CC(=O)N([C@@H](C)CO)C[C@H](C)[C@@H](CN(C)Cc1ccc(Oc3ccccc3)cc1)O2` here?
Answer: inactive

Question: Which cytotoxicity call does the source give for `C[C@H]1CCCCO[C@H](CN(C)C(=O)Nc2ccc(C(F)(F)F)cc2)[C@@H](C)CN([C@@H](C)CO)C(=O)c2cc(NC(=O)Nc3ccc(F)cc3)ccc2O1` here?
Answer: inactive

Question: `C[C@@H]1CCCCO[C@H](CN(C)C(=O)Nc2ccc3c(c2)OCO3)[C@@H](C)CN([C@@H](C)CO)C(=O)c2cc(NS(=O)(=O)c3ccccc3)ccc2O1` was tested. Which cytotoxicity call did it give?
Answer: inactive

Question: `C[C@@H]1CN([C@H](C)CO)C(=O)CCCn2nncc2CO[C@@H]1CN(C)S(=O)(=O)c1cccc(C#N)c1` was tested. Which cytotoxicity call did it give?
Answer: inactive

Question: With `COc1ccc(C(=O)Nc2cccc(CN3C(=O)[C@@]4(O[C@@H](CC(=O)N5CCC[C@H]5CO)[C@H]([Si](C)(C)c5ccc(OC)cc5)[C@H]4C)c4ccccc43)c2)cc1` as the compound, how does the cytotoxicity call read?
Answer: inactive

Question: With `COc1ccc(COCC23Oc4ccccc4[C@H]([C@H]2COC(=O)NCCCCCC(=O)NO)n2c(c4c(c(C(C)=O)c2=O)C(=O)N(C)C4=O)N3C)cc1` as the compound, how does the cytotoxicity call read?
Answer: inactive

Question: For `O=C1NCCC[C@@H]1C(=O)N1CCCCC1`, which cytotoxicity call is on record?
Answer: inactive

Question: Which cytotoxicity call does the source give for `C[C@@H]1CCCCO[C@@H](CN(C)C(=O)NC2CCCCC2)[C@@H](C)CN([C@H](C)CO)C(=O)c2cc(NS(=O)(=O)c3ccc(F)cc3)ccc2O1` here?
Answer: inactive

Question: With `C[C@H]1CCCCO[C@H](CN(C)C(=O)Nc2ccc3c(c2)OCO3)[C@@H](C)CN([C@@H](C)CO)C(=O)c2cc(NS(=O)(=O)c3ccc(Cl)cc3)ccc2O1` as the compound, how does the cytotoxicity call read?
Answer: active

Question: For `C[C@@H]1CN([C@@H](C)CO)C(=O)c2cc(NC(=O)Cc3ccccc3)ccc2O[C@@H](C)CCCCO[C@@H]1CN(C)C(=O)C1CCCCC1`, which cytotoxicity call is on record?
Answer: inactive

Question: `C[C@H]1CN([C@@H](C)CO)C(=O)Cc2cc(NC(=O)Nc3ccc(C#N)cc3)ccc2O[C@H]1CN(C)S(=O)(=O)c1ccc(Oc2ccccc2)cc1` was tested. Which cytotoxicity call did it give?
Answer: inactive

Question: For `C[C@@H]1CN([C@@H](C)CO)C(=O)Cc2cc(NC(=O)NC3CCCCC3)ccc2O[C@@H]1CN(C)Cc1ccc(-c2ccccc2)cc1`, which cytotoxicity call is on record?
Answer: inactive
